Data as given in PMC7826789 (International Journal of Molecular Sciences, 2021).

Columns and labels:
Conditions in all cases: Compound Concentration (nM):1000
MRCKA = test system: T1, MRCKA
T1 construct: gene CDC42BPA

MRCKB = test system: T2, MRCKB
T2 construct: gene CDC42BPB

MST1R = test system: MST1R
MST1 = test system: T3, MST1
T3 construct: gene STK4

MST2 = test system: T4, MST2
T4 construct: gene STK3

MST3 = test system: T5, MST3
T5 construct: gene STK24

MST4 = test system: MST4
MTOR = test system: MTOR
MUSK = test system: MUSK
MYLK2 = test system: MYLK2
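Note: KINOMEscan scanMAX binding as percent activity remaining versus control; lower means stronger binding.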

SMILES | Percent Control (MRCKA) [%] | Percent Control (MRCKB) [%] | Percent Control (MST1R) [%] | Percent Control (MST1) [%] | Percent Control (MST2) [%] | Percent Control (MST3) [%] | Percent Control (MST4) [%] | Percent Control (MTOR) [%] | Percent Control (MUSK) [%] | Percent Control (MYLK2) [%]
NS(=O)(=O)c1ccc(N/N=C2\C(=O)Nc3ccc(C(=O)NCc4ccncc4)cc32)cc1 [GW300657X] | 100 | 98 | 100 | 100 | 45 | 73 | 75 | 97 | 83 | 100
COc1cc2ncnc(Nc3ccc4c(cnn4Cc4ccccc4)c3)c2cc1OC.Cl [GW282449A] | 100 | 100 | 100 | 100 | 100 | 100 | 94 | 100 | 100 | 100
C[C@@H](Oc1cc(-n2cnc3ccc(OC4CCN(C)CC4)cc32)sc1C(N)=O)c1ccccc1Cl [GSK579289A] | 100 | 88 | 100 | 77 | 24 | 84 | 59 | 95 | 85 | 48
COc1cccc(-c2c[nH]c3c(N/N=C/c4ccncc4)ncnc23)c1 [GW814408X] | 100 | 100 | 88 | 100 | 100 | 74 | 21 | 100 | 100 | 68
CCc1ccc(Oc2nccc(-c3c(-c4ccc(F)cc4)ncn3C3CCNCC3)n2)cc1 [SB-242719] | 68 | 17 | 100 | 88 | 66 | 90 | 61 | 89 | 100 | 80
CN(C)c1cc2c(Nc3ccc4c(cnn4Cc4ccccc4)c3)ncnc2cn1 [GW282974X] | 100 | 84 | 100 | 100 | 83 | 90 | 83 | 100 | 95 | 98
COc1cc(/C=N/Nc2ncnc3[nH]ncc23)ccc1O [GW578748X] | 100 | 100 | 100 | 100 | 86 | 93 | 20 | 96 | 100 | 81
COc1ccc2c(-c3ccnc(Nc4cccc(OC(F)(F)F)c4)n3)cnn2n1 [GW810372X] | 100 | 99 | 100 | 100 | 100 | 98 | 60 | 100 | 100 | 100
CCS(=O)(=O)c1ccc(OC)c(Nc2ncc(-c3cccc(F)c3)o2)c1 [GW621970X] | 100 | 100 | 100 | 100 | 100 | 100 | 93 | 100 | 100 | 98
CC1=C(C(=O)Nc2ccc3[nH]ncc3c2)C(c2ccc3ccccc3c2)CC(=O)N1 (stereo not drawn) [GSK270822A] | 100 | 85 | 46 | 93 | 73 | 90 | 53 | 100 | 95 | 100
COc1ccc2cc(-c3c(-c4ccncc4)nc(-c4ccc(S(C)(=O)=O)cc4C)n3C)ccc2c1 [SB-633825] | 93 | 88 | 85 | 66 | 60 | 100 | 82 | 100 | 99 | 100
Cl.O=C(O[C@H]1CN[C@H](C#Cc2cc3ncnc(Nc4ccc5c(cnn5Cc5ccccc5)c4)c3s2)C1)N1CCOCC1 [GSK200398A] | 100 | 86 | 100 | 100 | 100 | 83 | 100 | 100 | 100 | 100
COC(=O)Nc1nc2ccc(Oc3ccc(NC(=O)Nc4cc(C(F)(F)F)ccc4F)cc3)cc2s1.Cl [GW693917A] | 90 | 96 | 100 | 100 | 100 | 95 | 72 | 100 | 9.7 | 47
C/C(Nc1ccc(S(N)(=O)=O)cc1)=C1/C(=O)Nc2ccccc21 [GW335962X] | 100 | 92 | 100 | 82 | 100 | 27 | 8.4 | 96 | 100 | 100
CCS(=O)(=O)c1ccc(OC)c(Nc2ncc(-c3cccc(OC)c3)o2)c1 [GW580509X] | 100 | 100 | 100 | 100 | 100 | 100 | 100 | 100 | 100 | 100
Cl.O=C(Nc1ccc(Oc2ccc3[nH]c(NC(=O)c4ccccc4)nc3c2)cc1)Nc1cc(C(F)(F)F)ccc1F [GW709042A] | 85 | 90 | 100 | 73 | 100 | 100 | 69 | 82 | 19 | 91
NS(=O)(=O)c1ccc(N/N=C2\C(=O)Nc3ccc(C(=O)NCCc4c[nH]cn4)cc32)cc1 [GW300660X] | 100 | 100 | 100 | 100 | 60 | 100 | 25 | 91 | 100 | 100
O=C(Nc1n[nH]c2nc(-c3ccc(O)cc3)c(Br)cc12)C1CC1 [SB-725317] | 100 | 100 | 100 | 100 | 100 | 100 | 77 | 100 | 100 | 5.9
NS(=O)(=O)c1ccc(N/N=C2\C(=O)Nc3ccc(Cl)cc32)cc1 [GW280670X] | 100 | 100 | 100 | 100 | 100 | 100 | 63 | 100 | 100 | 100
Cl.O=S1CCN(Cc2ccc(-c3ccc4ncnc(Nc5ccc(OCc6ccccc6)c(F)c5)c4c3)o2)CC1 [GW576924A] | 100 | 100 | 100 | 100 | 100 | 100 | 100 | 100 | 100 | 100
CC1=C(C(=O)Nc2ccc3[nH]ncc3c2)C(c2ccc(Cl)c(Cl)c2)CC(=O)N1 (stereo not drawn) [GSK299115A] | 100 | 75 | 91 | 90 | 94 | 70 | 66 | 100 | 100 | 100
O=C1Nc2ccc(C(=O)c3ccco3)cc2C1=Cc1cc(Cl)c(O)c(Cl)c1 [GW406108X] | 100 | 100 | 100 | 93 | 0 | 86 | 79 | 100 | 100 | 100
COc1cccc(-n2ncc3c(N/N=C/c4ccncc4)ncnc32)c1 [GW784752X] | 100 | 100 | 100 | 100 | 100 | 93 | 74 | 100 | 100 | 91
Cl.c1ccc(Cc2nc3ccc(Nc4ncnc5ccccc45)cc3[nH]2)cc1 [GR269666A] | 100 | 100 | 100 | 100 | 100 | 100 | 100 | 100 | 100 | 100
CN(C)CCNC(=O)Nc1ccc(N(C)c2ccnc(Nc3ccc(CS(C)(=O)=O)cc3)n2)cc1.Cl [GW830900A] | 95 | 96 | 100 | 100 | 100 | 91 | 66 | 97 | 78 | 100
NS(=O)(=O)c1ccc(N/N=C2\C(=O)Nc3ccc(-c4cnco4)cc32)cc1 [GW276655] | 100 | 98 | 92 | 100 | 40 | 77 | 53 | 100 | 100 | 73
Nc1ncnc2occ(-c3ccc(NC(=O)Nc4cc(C(F)(F)F)ccc4F)cc3)c12 [GW770249X] | 100 | 100 | 100 | 100 | 83 | 82 | 59 | 100 | 1.4 | 83
COc1cc(N2CCN(C(C)C)CC2)ccc1Nc1nc(Nc2ccc(F)cc2C(=O)NC[C@@H](O)CO)c2cc[nH]c2n1 [GSK1392956A] | 100 | 100 | 100 | 100 | 92 | 90 | 94 | 100 | 100 | 100
CN1CCN(C(=O)c2ccc(NC(=O)Nc3ccc(N(C)c4ccnc(Nc5ccc(CS(C)(=O)=O)cc5)n4)cc3)cc2)CC1.Cl [GW830263A] | 89 | 86 | 41 | 96 | 16 | 47 | 11 | 100 | 11 | 36
NS(=O)(=O)c1ccc(Nc2ncc(-c3ccccc3)o2)cc1 [GW572399X] | 100 | 100 | 100 | 100 | 100 | 100 | 65 | 88 | 100 | 100
